Laboratory results from ChEMBL document CHEMBL3988442, “University of Dundee, Small-Polar-MMV Screening Library” (2021).
In all, about 48,000 compounds went through this assay and about 13,000 (27%) showed an effect of 50% or more. The list shows a part of the results.

tested on: Wolbachia pipientis; experiment: Anti-Wolbachia Cell-Based Screen; format: functional; design: scale not given: in the data most compounds retested in dose-response had high values; settings: 5 µM

SMILES | Percent Effect [%]
COc1cc(C)sc1C(=O)N1CCC(Nc2cccnc2)CC1 | -10.68
CN1CCc2[nH]cnc2C12CCN(C(=O)c1noc3c1CCCC3)CC2 | 33.96
CS(=O)(=O)N1CCCC(C(=O)Nc2cnn(Cc3ccc(F)cc3)c2)C1 (centres undefined) | 99.84
Cc1nn(C)c2c(N3CCN(C(=O)c4ccccc4)CC3)ncnc12 | 3.277
Cc1ncsc1CN1C[C@H](C(=O)N2CCCO2)[C@@H]2CCO[C@@H]2C1.O=C(O)C(F)(F)F.O=C(O)C(F)(F)F | -11.3
COC(=O)CCNC(=O)c1coc(COc2ccc(F)cc2)n1 | -5.567
COc1ccc(Br)c(C(=O)NCC2CCN(S(=O)(=O)C3CC3)CC2)c1 | -4.78
CSc1ncccc1C(=O)N(CCO)Cc1ccccc1 | 110.2
CC(C)c1nccn1C(C)C(=O)N1CCN(c2cnccn2)CC1 (centres undefined) | 8.025
CC(C)NS(=O)(=O)c1cc(C(=O)O)cc(-c2ccccc2C#N)c1 | 4.012
CNc1nc2c(s1)C(=O)CN(C(=O)[C@@H](N)Cc1cccc(OC)c1)C2 | 113.9
Cc1ccc(CN2CCOCC3(C2)CN(c2ccc(C)s2)C(=O)CO3)o1.O=C(O)C(F)(F)F (centres undefined) | 3.651
CCN1C(=O)C[C@@H]2[C@@H]1CCN2S(=O)(=O)c1ccccc1 | -17.79
COCCn1ccc2c(NC(=O)c3n[nH]c4c3CCC4)cccc21 | 97.48
CC(C)N(C)Cc1cncc2c1CCN(C(=O)c1cccc(C#N)c1)C2.Cl.Cl | -11.44
CC(NC(=O)CSCC(=O)Nc1ccccc1)c1ccccc1 (centres undefined) | 5.031
COc1cc(NC(=O)c2cscn2)ncn1 | -4.682
C1CCC(c2nc3c(c(N4CC(N5CCOCC5)C4)n2)CCNCC3)C1 | -4.65
CC(C)c1nc(C2CCCN(C(=O)c3ccc4nccn4c3)C2)no1 (centres undefined) | -6.875
CC(C)(C)c1ccn(C2(C(=O)O)CCN(c3ccncc3F)CC2)n1 | 0.05232

SMILES | Percent Effect [%]
Cc1c(C(=O)N2CCC(O)(CN(C)C)C2)c2cc(O)ccc2n1C (centres undefined) | -4.838
O=C(Cc1ccc(F)cc1)NCCNCc1cccc(O)c1 | 75.28
NC(=O)C1CCN(C(=O)NCc2ccccc2Cn2cncn2)CC1 | -13.11
NC(=O)CN1CCCC(C(=O)N2CCC(O)(c3ccccc3)CC2)C1 (centres undefined) | -6.911
CS(=O)(=O)CCSCc1ccc(Br)c(F)c1 | -8.514
CCOc1nnc(CN2CCOC(CNc3cccnn3)C2)s1 (centres undefined) | -8.583
O=C(CSC1=NS(=O)(=O)c2cc(F)ccc2N1)Nc1ccc(Cl)cc1 | 115.7
N#Cc1cn(CCN2CCc3ccccc3C2)c(=O)[nH]c1=O | -7.012
CCS(=O)(=O)N1CC[C@H]2C(=O)N(Cc3cccnc3)CCO[C@H]2C1.O=C(O)C(F)(F)F | -12.91
CCN1Cc2c(C(=O)NC)ncn2-c2ccccc2S1(=O)=O | -8.627
CCN1C[C@H]2CCN(C(=O)Cc3cccc(OC)c3)CC[C@H]2S1(=O)=O | 109.3
Cc1nc(C2CCCN(C(=O)c3cc(Cl)c[nH]3)C2)no1 (centres undefined) | 0.9971
CCS(=O)(=O)N1CCC2(CC(=O)N(c3ccc4c(c3)OCO4)C2)C1 (centres undefined) | -0.7388
Nc1cc2c(nn1)CCN(C(=O)c1ccccc1Oc1cccnc1)C2 | -10.76
CCOc1cccc(NCc2cnc(N3CCN(C)CC3)nc2)n1 | 6.944
Cc1cnn(CC2CCCN2C(=O)c2ccc(F)c(F)c2)c1 (centres undefined) | 123.6
O=C(CN1CCCC1Cn1cncn1)Nc1cccnc1 (centres undefined) | -2.58
Cc1nc(CN(C)C2CCN(CC(=O)NC3CCOCC3)C2)no1 (centres undefined) | -6.239
COCC(O)CN1CCC(=O)N(Cc2ccco2)Cc2ccccc21 (centres undefined) | 86.65
Cc1ccc(C(=O)CN2C(=O)c3ccccc3CS2(=O)=O)c(C)c1 | -19.51

SMILES | Percent Effect [%]
CC(NC(=O)NCc1cccnc1N1CCCCC1)c1nccs1 (centres undefined) | -5.623
COCCCC1CCCN(C(=O)CCc2cc(O)no2)C1 (centres undefined) | -11.88
CS(=O)(=O)NCC1CCCCN1Cc1ccccc1C#N (centres undefined) | 1.848
Cc1cc(CN(C)C(=O)NC(C)Cc2ccco2)no1 (centres undefined) | 4.671
Cc1nc(NC2CCCC2)cc(C2CCN2c2ncccn2)n1 (centres undefined) | 84.97
CC(C)(C)OC(=O)N1CCN(c2cccnc2)CC1C(=O)O (centres undefined) | 114.7
CCCc1nnc(C(=O)N(C)Cc2cnc3ccccn23)o1 | -16.11
O=C(c1csc(C2CC2)n1)N1CCCC1Cn1cccn1 (centres undefined) | 109.4
C[C@@H]1C[C@H]2CN(C(=O)C3=CCCC3)C[C@H]2O1 | -41.87
CN(Cc1ccc(C#N)cc1)Cc1noc(C(C)(C)C)n1 | 1.419
CCN1CCN(c2ccc(C(=O)NC(C)c3ccncc3)cc2)CC1 (centres undefined) | -3.258
COCCN(Cc1cccs1)C(=O)C1CCCN(C(N)=O)C1 (centres undefined) | 11.05
Cc1cnccc1-n1nc(C(C)C)nc1CCc1cnccn1 | -10.93
Fc1ccc2[nH]c(C3CCCN3CCc3ccccn3)nc2c1 (centres undefined) | 17.03
Cc1ccc(CN2CCc3onc(C(=O)NCCN(C)C)c3C2)o1.O=C(O)C(F)(F)F.O=C(O)C(F)(F)F | 74.07
CC(=O)NC1CCCN(C(=O)NCCOc2ccc3c(c2)OCO3)C1 (centres undefined) | 106.3
O=C(O)C(F)(F)F.O=C(O)C(F)(F)F.c1csc(CN2CCCC3(COCCN(Cc4c[nH]nn4)C3)C2)c1 (centres undefined) | -6.971
CCNC(=O)N1CCC2(C1)c1ccccc1S(=O)(=O)N2CCOC (centres undefined) | 101.2
Cc1noc(CN(C)c2nc(-c3ccco3)nc3c2CCN(C)CC3)n1 | 89.77
